Experimental data taken from PubChem BioAssay AID526 (National Center for Advancing Translational Sciences (NCATS), 2006).
Fewer than 10 of roughly 67,000 compounds were called active. Calls follow the shape of the dose curve; as a rule, active = well fitted activation curve with a large enough effect (not every such curve was filed as active); inconclusive = small, poorly fitted or top-dose-only effect, or another doubt; inactive = no such curve, though single readings can be large or run the other way. These entries were drawn from the full list.

Assay: Ubiquitin-GFP Assay
Conditions: Ubiquitin-GFP reporter cells, proteasome inhibition, GFP fluorescence, untreated = 0%, 10 µM MG-132 = 100%; series mostly up to 45.9 µM; activation (GFP accumulation): at the top concentration
Description: NIH Chemical Genomics Center [NCGC]
NIH Molecular Libraries Screening Centers Network [MLSCN]
The ubiquitin-proteasome pathway is present within all eukaryotic cells and plays roles in normal cellular functions and disease-related dysfunction. Proteins are tagged with a poly-ubiquitin chain that targets them for the proteasome, a multimeric protease, that degrades the protein into peptides and free ubiquitin. The proteasome has a key role in regulating cell cycle and growth and is known to control the levels of cyclins and CDK inhibitors as well as tumor suppressor proteins. Additionally, the activation of NF- B is controlled by ubiquitin-labeling and degradation of the inhibitory protein I B . […] With this in mind, proteasome inhibitors such as MG-132 and PS-341 have been used to inhibit tumor cell growth.
A cellular assay for ubiquitin-proteasome function was used to find chemical probes of this pathway. The assay used an ubiquitin-GFP construct expressed in U2OS cells (BioImage). Under basal conditions little GFP can be detected as it is degraded by the proteasome. However, treatment of the cells with a proteasome inhibitor such as MG-132 results in a rise in GFP levels that can be detected in as little as four hours. We used the Acumen-Explorer laser plate cytometer having a 488 nm laser as an excitation light source to detect the GFP. Compounds were screened in 1536-well plates using qHTS with a concentration-titration series range that varied from 46 uM to 2.9 nM.
NCGC Assay Protocol Summary:
Cells (U20S ps 2042) expressing ubiquitin (G76V-GFP) were maintained in DMEM with Glutamax-1 and high glucose, 10% FBS, 1% (v/v) penicillin-streptomycin, 0.5 mg/mL Geneticin (G418). The cells were seeded in 1536-well plates using a solenoid-based dispenser at 700 cells/5ul in DMEM medium with Glutamax-1 and high glucose containing 0.5% FBS, w/o phenol red, 25 mM HEPES. The plates were incubated at 37 °C/5% CO2 overnight. Then 23 nl of MG-132 in DMSO was added to the control wells at a final concentration of 10 uM. Next, 23 nL of library compounds in DMSO were added to the sample wells. The plates were incubated for 4 hrs at 37 °C/5% CO2. Following this incubation the plates were read on the Acumen using a cell object definition of 15 to 100 um in width and depth and a window of Total Intensity of between 77,200 and 2,720,000 FLU to enumerate GFP-expressing cells.
The %Activity was determined from the basal and MG-132 treated control wells. %Activity was determined by normalizing to the difference in signal between basal cells (0% Activity) and cells incubated with 10 uM of the proteasome inhibitor MG-132 (100% Activity). Concentration-response curves were fitted to the signals arising from the GFP fluorescence.
Assay Protocol Summary Table
Sequence Parameter Value Description
2. Time O/N 37C incubation
4. Compound 23 nL Libraries (46 uM to 2.9 nM)
5. Time 4 hr 37C incubation
6. Detector Acumen Total Intensity, GFP fluorescence (488 ex/515 em)
Keywords: NIH Roadmap, MLSCN, MLI, MLSMR, BioImage, proteasome, ubiquitin-GFP, qHTS, NCGC

Activation (GFP accumulation), inactive:
Cc1cc(C(=O)O)c(S(C)(=O)=O)s1 4.58%
CCn1nnc(NC(=O)c2cc(Cl)c(OC)c(Cl)c2)n1 -4.01%
CCC(c1nnnn1C1CCCC1)N(Cc1cccs1)Cc1cc2cccc(C)c2[nH]c1=O (stereo unspecified) 2.3%
Cc1ccccc1CSc1nnc(-c2ccccn2)n1N 6.85%
Cn1c(=O)c(CCc2ccccc2)nc2cnc(Nc3ccccc3)nc21 10%
COc1ccccc1CN1CC2(CCN(S(=O)(=O)c3ccccc3)CC2)C1 -3.1%
CC(C)(O/N=C(\C(=O)N[C@@H]1C(=O)N2C(C(=O)[O-])=C(C[n+]3ccccc3)CS[C@@H]12)c1csc(N)n1)C(=O)O -4.26% [at 20.5 µM]
CCc1cc(Br)ccc1NC(=O)C1CCCO1 (stereo unspecified) -1.25%
O=C(O)c1c(Br)c(Br)c(Br)c(Br)c1C1c2ccc(O)cc2Oc2cc(O)ccc21 5.65% [at 9.17 µM]
CS(=O)(=O)N1CCC2(CC1)CN(c1ccncc1)C2 1.35%
NCC(=O)[C@@H](O)[C@H](O)[C@H](O)CO 1.45% [at 9.17 µM]
O=C(c1ccco1)N1CCC[C@@]2(CCN(c3ccccc3)C2)C1 -4.44%
Cc1ccc(-c2cc(C(F)(F)F)n3nc(C(=O)N4CCCC4)cc3n2)cc1 6.67% [at 9.17 µM]
CC(C)CSC[C@@H]1O[C@H](n2cnc3c(N)nccc32)[C@H](O)[C@@H]1O -1.11% [at 9.17 µM]
O=C(Nc1nc2ccc(S(=O)(=O)N3CCCC3)cc2s1)C1CCCO1 (stereo unspecified) 5.33%
O=C(Cn1ccc(=O)[nH]c1=O)Nc1ccc(C(=O)O)c(O)c1 -3.58% [at 9.17 µM]
CNc1cc(-c2c(C)noc2C)ncn1 7.32%
CCOC(=O)c1cc(C)sc1NC(=O)C1CCC1 2.63%
CC(Sc1sc(=S)sc1SC(C)C(=O)O)C(=O)O (stereo unspecified) 5.41%
CCCOc1ccc(-c2nc(N)n[nH]2)cc1 -14.6%
CC(C)NS(=O)(=O)c1ccc(CCC(=O)N2CCOCC2)cc1 2.5%
CCOC(=O)c1sc(/N=C/Nc2nc(C)c(C(=O)OCC)s2)nc1C 1.72%
CCCCCCCCCCCC(=O)O[C@H](CC(=O)O)C[N+](C)(C)C -2.55%
CC(=O)O[C@]1(C(C)=O)CC[C@@H]2[C@@H]3C=C(C)C4=CC(=O)CC[C@@]4(C)[C@H]3CC[C@]21C 1.15% [at 20.5 µM]
CCCSC1=C(C#N)C(c2ccccc2C)C(C(=O)OC)C(=O)N1 (stereo unspecified) -1.15%
Nc1ccc2[nH]cc(CCC(=O)O)c2c1 -1.62% [at 9.17 µM]
Cn1c(NC(=O)c2ccc3c(c2)OCO3)cc(=O)n(C)c1=O -2.17%
N#CCCn1c(=O)c(-c2cc(F)cc(F)c2)nc2cnc(Oc3ccccc3)nc21 -6%
CCCCNc1nc(C)nc2c1nc(-c1ccccc1)n2CCCCN(CC)CC 16.4%
Cc1ccc(N2CCN(S(=O)(=O)c3ccc(F)cc3)CC2)c(C)c1 -6.67%
CN(Cc1ccco1)c1cc(-c2ccccc2C(F)(F)F)ncn1 -2.57%
COCCn1c(=O)c(CCc2ccccc2)nc2cnc(N3CCNCC3)nc21 9.28%
CCCCN(CCCC)C(=O)CCS(=O)(=O)c1ccc2c(c1)n(C)c(=O)c(=O)n2C -6.4%
COc1cccc(-c2cc(NCCc3c[nH]c4ccc(OC)cc34)ncn2)c1 -1.75%
Cc1ccccc1N1CCN(S(=O)(=O)C[C@@]23CC[C@H](C[C@H]2NC(=O)[C@@H](N)CCS(C)(=O)=O)C3(C)C)CC1 -0.202%
O=C(C1CCN(S(=O)(=O)c2cnc[nH]2)CC1)N1CCN(Cc2ccc3c(c2)OCO3)CC1 9.52%
Nc1cc(OC(=O)c2ccccc2Br)nn1S(=O)(=O)c1ccccc1 -17.3%
CN1[C@@H]2CC[C@H]1CC(NC(=O)c1nn(C)c3ccccc13)C2 (stereo partly specified) -8.43%
O=C(/C=N/O)Nc1ccccc1 -1.72%
CCOc1ccccc1-n1c(SCC(=O)N2CCCC2)nnc1-c1ccoc1C 4.13%
CN1CCN(c2ncncc2-c2ccc(C(=O)N(C)C)cc2)CC1 -6.06%
O=C(c1cc(C(F)(F)F)cc(C(F)(F)F)c1)N1CCC2(CCCN(c3ccccn3)C2)CC1 -3.52%
COC(=O)Nc1nc2ccc(Sc3ccccc3)cc2[nH]1 -2.7% [at 20.5 µM]
CCOC(=O)C1CCN(C(=O)COc2cc(C)c(Br)c(C)c2)CC1 1.64%
COCCn1c(=O)c(C)nc2cnc(N(C)C)nc21 0.246%
Cc1ccc(S(=O)(=O)c2nc(NCCCn3ccnc3)sc2Cl)cc1 -1.98%
COc1ccccc1-c1cc(NCc2cccs2)ncn1 -4.8%
Cc1c(NC(=O)c2cccnc2)c(=O)n(-c2ccccc2)n1C 4.26% [at 20.5 µM]
COc1cccc(N2C(=O)CC(N3CCN(S(=O)(=O)c4ccccc4)CC3)C2=O)c1 (stereo unspecified) -2.38%
Cc1cc(C(F)(F)F)nn1CC(=O)N1CCCC1 0.102%
CC(=O)N1CCC2(CCCN(Cc3ccc(C#N)cc3)C2)CC1 -2.4%
CC(NC(=O)c1cc(-c2ccccc2)on1)c1ccccc1 (stereo unspecified) -6.8%
N#CCCn1cnc2ccccc21 -0.926%
O=C(CCN1C(=O)c2ccccc2C1=O)Nc1ccncc1 8.7%
Clc1ccccc1-c1cc(NCCN2CCOCC2)ncn1 -1.15%
CCCS(=O)(=O)N1CCCC(C(=O)NCc2ccco2)C1 (stereo unspecified) 10.3%
COc1ccc(-c2noc(CN(C)S(=O)(=O)c3ccc(C)cc3)n2)cc1 -7.56%
Cc1nc2cnc(Nc3ccccc3)nc2n(C[C@H]2CCCO2)c1=O 7.85%
COc1ccccc1CNc1cc(-c2ccccc2CN(C)C)ncn1 0.877%
CCn1c(=N)c(C(=O)NCCCOC)cc2c(=O)n3cccc(C)c3nc21 0%
Oc1ccc(Cn2cc[nH]c2=S)cc1 1.69%
O=C(Nc1cccc(F)c1)N1CCC2(CC1)CCN(S(=O)(=O)c1ccccc1)CC2 1.75%
CCOc1ccc(N=NS(=O)(=O)O)cc1 -2.9% [at 9.17 µM]
NC(=S)c1ccc(C(N)=S)o1 -0.962%
COc1ccc(CN2CC(C(=O)NCCN3CCN(c4ccccc4F)CC3)CC2=O)cc1 (stereo unspecified) 0.948%
COC(=O)c1ccc2c(c1)S(=O)(=O)NC(=NCCCN1CCOCC1)S2 -2.3%
CN(C(=O)CN(CCO)CC(=O)N(C)C(C)(C)Cc1ccccc1)C(C)(C)Cc1ccccc1 -2.13% [at 20.5 µM]
O=C(O)C1=CCCN(CCON=C(c2ccccc2)c2ccccc2)C1
CCS(=O)(=O)N1CCCC(C(=O)NCCCN(C)Cc2ccccc2)C1 (stereo unspecified) -17.9%
COC(=O)C1(S(=O)(=O)C2(C(=O)OC)CCCC2)CCCC1 -3.95%
CC(C)[C@H](CO)Nc1nc(Nc2cc(N)cc(Cl)c2)c2ncn(C(C)C)c2n1 4.86%
O=c1cc(-c2ccc(O)c(O)c2)oc2cccc(O)c12 -3.85%
CC(C)NC[C@H](O)c1ccc2ccccc2c1
CCOC(=O)c1sc(NC(=O)CSc2nnc(-c3ccco3)o2)c(C(=O)OCC)c1C 0.862%
CN1CCN(Cc2nc3c(c(=O)n(C)c(=O)n3C)n2Cc2cccc3ccccc23)CC1 7.76%
O=C(O)[C@@H](S)[C@H](S)C(=O)O 4.35% [at 9.17 µM]
COC(=O)c1ccc(NC(=O)C(C)N2C(=O)c3ccccc3C2=O)cc1 (stereo unspecified) 18%
CC(=O)N1CCC2(CC1)CCN(c1ccncc1)CC2 -6.67%
COCCn1c(=O)c(-c2ccc(OC)cc2)nc2cnc(Oc3cccc(Cl)c3)nc21 1.07%
Cc1cccc(OCc2nnc(SCn3nnc4ccccc4c3=O)o2)c1 5.55%
Fc1cccc(/C=N\N=C/c2cccc(F)c2)c1 0.0487%
COc1ccc(CNc2ncnc3ccc(-c4cccnc4)cc23)c(OC)c1 2.78%
CC(C)(C)Nc1c(N)c(=O)oc2ccccc12 -4.55% [at 9.17 µM]
COc1ccccc1N1CCN(C[C@@H]2CN3C(=O)N(C)c4ccccc4C3=N2)CC1 1.28%
CC[C@]1(C)CC(=O)NC1=O
Cc1cc(=O)[nH]c(SCc2cc(Cl)ccc2OC(F)F)n1 -2.36%
COc1ccc(NC(C)=O)cc1NC(=O)CN1CCN(C2c3ccccc3-c3ccccc32)CC1 6.87%
COCC(=O)Nc1nnc(COc2ccccc2)s1 2.01%
O=C(O)Cc1ccc(-c2ccccc2)cc1 -6.38% [at 20.5 µM]
CCCS(=O)(=O)N1CCN(C(=O)c2cccs2)CC1 5.32%
CC1=C(C(=O)OC2CCCCC2)C(c2cccnc2)n2ncnc2N1 (stereo unspecified) 0%
C1=C(N2CCOCC2)/C(=C/c2nc3ccccc3[nH]2)CC1 -10.8% [at 9.17 µM]
O=C(CSc1nnc(-c2cccnc2)n1Cc1ccco1)c1ccc(Cl)cc1 -0.562%
CC(C)(CSc1nncn1/N=C/c1ccco1)NS(=O)(=O)c1ccc(Cl)cc1 -1.69%
CCC(c1nnnn1Cc1ccco1)N(CCc1ccccc1)Cc1cc2cccc(C)c2[nH]c1=O (stereo unspecified) 0.917%
CC(C(=O)O)N1C(=O)c2cccc3cccc1c23 (stereo unspecified) -5.36%
CC[N+](C)(CC)CCC[n+]1c(-c2ccccc2)c2cc(N)ccc2c2ccc(N)cc21 17.1% [at 20.5 µM]
CC1(C)S[C@@H]2[C@@H](NC(=O)[C@@H](N)c3ccccc3)C(=O)N2[C@H]1C(=O)O 0%
Cc1ccc(CNC(=O)C2CC(=O)N(C3CCCCCCC3)C2)cc1 (stereo unspecified) -1.72%
COc1ccccc1-n1nnnc1S(=O)(=O)Cc1ccc(Cl)cc1 -7.5%
Cc1nc(N2CCN(c3ncccn3)CC2)c2oc3ccccc3c2n1 1.72%
CSc1ccc(S(=O)(=O)Nc2cccc(F)c2)cc1 -0.229%
O=C(NCc1cccs1)C1CCN(S(=O)(=O)c2ccc3c(c2)OCCO3)CC1 -1.96%
O=S(=O)(O)c1ccc(O)c2ncccc12.O=S(=O)(O)c1ccc(O)c2ncccc12.[Zn] 2.9% [at 9.17 µM]
CN(C)c1ccc(CNC23CN4CN(CN(C4)C2)C3)cc1 -1.33%
CCCn1c(C(O)c2cc(OC)ccc2OC)nc2ccccc21 (stereo unspecified) -12.9%
